About 83,000 compounds went through this panel and 20% of them were active in at least one assay; those are over-represented in the sample as a whole.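 Compound tested at a single concentration for 48 hours in 96-well plates; a percent growth value below 10 was scored as active.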 Values without a mark were called inactive. The source made the active and inactive calls.

Among the test systems are DU-145 prostate; K-562 leukemia; MALME-3M melanoma; MDA-MB-231 breast; RXF 393 renal; SF-268 CNS; SF-295 CNS; SF-539 CNS; UACC-257 melanoma; M14 melanoma.
Holding throughout (experiment): NCI-60 one-dose screen, 48 h (100 = growth as untreated, 0 = no growth, -100 = all killed)
Conditions in all cases: 10 µM

Turning to `COc1cc(/C=C2\CCCC3=C2NC(N)=NC3c2cc(OC)c(OC)c(OC)c2)cc(OC)c1OC` (stereo not given), the growth with DU-145 prostate is -9.85% (active); in the test with K-562 leukemia it was 6.43% (active); in the test on MALME-3M melanoma, -42.5% (active); in the test with MDA-MB-231 breast, 28.9%; in the test on RXF 393 renal, -88% (active); in the test with SF-268 CNS, 15.1%. Also, the growth is -35.3% (active) in the test with SF-295 CNS, 25.9% with SF-539 CNS, -31.1% (active) with UACC-257 melanoma and -36.1% (active) in the test with M14 melanoma.

For `NC(N)=N/N=C(\N=Nc1ccccc1)c1ccc(Cl)cc1`, the growth was 47.3% with DU-145 prostate; 1.17% (active) in the test on K-562 leukemia; 85.6% with MALME-3M melanoma; -12.5% (active) in the test with MDA-MB-231 breast; 41.5% with RXF 393 renal; 34.2% in the test with SF-268 CNS. The growth in the test with SF-295 CNS was -5.99% (active); with SF-539 CNS, 19.7%; in the test on UACC-257 melanoma, 70.9%; in the test with M14 melanoma, 10.2%.

For the compound `COc1ccc(-c2csc(NC(=O)c3ccc(Cc4n[nH]c(=O)c5cccnc45)cc3)n2)cc1`, the growth with DU-145 prostate is 108%; in the test with K-562 leukemia it was 82.9%; in the test with MALME-3M melanoma, 86.8%; in the test with MDA-MB-231 breast it was 79.7%; in the test with RXF 393 renal, 72.4%; with SF-268 CNS it was 97.1%. In addition, the growth in the test on SF-295 CNS was 86.6%; in the test with SF-539 CNS it was 87.1%; with UACC-257 melanoma it was 94.5%; in the test on M14 melanoma, 103%.

Take `O=S(=O)(O)c1cccc(Nc2ccc3ccccc3c2)c1`: the growth with DU-145 prostate was 109%; with K-562 leukemia, 98.7%; in the test on MALME-3M melanoma it was 88.1%; in the test with MDA-MB-231 breast, 90.1%; with RXF 393 renal, 107%; in the test with SF-268 CNS, 95.8%. The growth in the test with SF-295 CNS is 104%; in the test on SF-539 CNS, 102%; with UACC-257 melanoma it was 89.7%; in the test with M14 melanoma it was 92.7%.

For `Nc1ccc(/C=N/Nc2ccnc3c(O)cccc23)c2cccnc12`, the growth in the test on DU-145 prostate is 37.4%; in the test with K-562 leukemia, 0.593% (active); in the test on MALME-3M melanoma, 101%; in the test with MDA-MB-231 breast, 0.678% (active); in the test on RXF 393 renal it was 55.8%; with SF-268 CNS it was 43.5%. The growth in the test on SF-295 CNS is 84.8%; in the test on SF-539 CNS it was 67.7%; in the test on UACC-257 melanoma it was 105%; in the test with M14 melanoma, 53.8%.

Turning to `C/C=C/CSC(C)(C)C(=O)NC`, the growth with DU-145 prostate was 103%; with K-562 leukemia, 110%; in the test with MALME-3M melanoma it was 111%; in the test with MDA-MB-231 breast, 120%; with RXF 393 renal it was 110%; in the test with SF-268 CNS it was 103%. Further, the growth in the test with SF-295 CNS was 106%; in the test on SF-539 CNS it was 100%; with UACC-257 melanoma, 92.2%; in the test on M14 melanoma it was 104%.

For `CN(C)CCOc1ccc(-c2nc3sccn3c2-c2ccnc(S(C)(=O)=O)n2)cc1`, the growth with DU-145 prostate is 112%; in the test with K-562 leukemia it was 102%; in the test with MALME-3M melanoma it was 112%; with MDA-MB-231 breast, 110%; in the test with RXF 393 renal it was 113%; in the test on SF-268 CNS, 117%. Moreover, the growth is 103% in the test on SF-295 CNS, 102% with SF-539 CNS, 101% with UACC-257 melanoma and 112% in the test with M14 melanoma.

For `CC[C@@H](C(=O)[C@H](C)[C@H](O)[C@@H](C)[C@H]1O[C@H]([C@@H](CC)C(=O)N(CC)CC)CC[C@H]1C)C1O[C@]2(C=C[C@@H](O)[C@]3(CC[C@@](C)([C@H]4CC[C@](O)(CC)[C@H](C)O4)O3)O2)[C@H](C)C[C@@H]1C` (stereo not given in full), the growth in the test on DU-145 prostate is 55.1%; in the test on K-562 leukemia, 16.2%; in the test with MALME-3M melanoma, -20.1% (active); in the test with MDA-MB-231 breast it was 15.9%; with RXF 393 renal it was 14%; in the test with SF-268 CNS, 42.1%. Besides, the growth with SF-295 CNS is -6.82% (active); in the test with SF-539 CNS, 38.2%; in the test on UACC-257 melanoma it was 12.4%; in the test on M14 melanoma it was 11.7%.

Turning to `CC(=O)OC1C=CC(OC(C)=O)O1` (stereo not given), the growth was 101% in the test with DU-145 prostate; 91.1% in the test on K-562 leukemia; 89.7% in the test on MALME-3M melanoma; 97.7% with MDA-MB-231 breast; 112% with RXF 393 renal; 97.4% in the test on SF-268 CNS. For the same compound, the growth in the test on SF-295 CNS is 93.5%; in the test with SF-539 CNS it was 112%; in the test on UACC-257 melanoma, 94%; in the test with M14 melanoma, 89.5%.

Regarding `CCCN1CN2C(=O)N3CN(CCC)CN4C(=S)N(C1)C2C34` (stereo not given), the growth in the test with DU-145 prostate is 101%; in the test on K-562 leukemia it was 105%; with MALME-3M melanoma it was 112%; in the test on MDA-MB-231 breast it was 98.6%; with RXF 393 renal, 132%; in the test with SF-268 CNS, 97.3%. Besides, the growth in the test with SF-295 CNS was 94.2%; in the test on SF-539 CNS, 95.3%; in the test with UACC-257 melanoma, 92.9%; in the test on M14 melanoma it was 94.5%.

On to `S=c1cnc2ccccc2[nH]1`, for which the growth is 103% with DU-145 prostate; 99.8% in the test with K-562 leukemia; 84.6% with MALME-3M melanoma; 111% with MDA-MB-231 breast; 114% in the test with RXF 393 renal; 95.7% in the test with SF-268 CNS. The growth is 103% in the test on SF-295 CNS, -10.4% (active) with SF-539 CNS, 99.1% in the test on UACC-257 melanoma and 89% in the test on M14 melanoma.

On to `COc1ccc(-c2cc(-c3ccc(Cl)cc3)nc(SCCCC(=O)NO)n2)cc1`, for which the growth is 9.82% (active) with DU-145 prostate; 7.35% (active) in the test with K-562 leukemia; -11.8% (active) with MALME-3M melanoma; 1.61% (active) with MDA-MB-231 breast; -21% (active) with RXF 393 renal; 2.08% (active) in the test on SF-268 CNS. Besides, the growth in the test with SF-295 CNS is -19.1% (active); with SF-539 CNS, 4.55% (active); in the test on UACC-257 melanoma, 3.4% (active); in the test with M14 melanoma it was -31.1% (active).

`COC1OC(COS(=O)OC)C(O)C(O)C1OS(=O)OC` (stereo not given): the growth with DU-145 prostate was 99.5%; in the test on K-562 leukemia, 102%; in the test with MALME-3M melanoma, 97.1%; with MDA-MB-231 breast, 103%; with RXF 393 renal, 111%; with SF-268 CNS, 103%. Also, the growth with SF-295 CNS was 103%; in the test with SF-539 CNS it was 98.3%; in the test with UACC-257 melanoma it was 99.5%; in the test on M14 melanoma it was 96.6%.

On to `CCOC(=O)C1C(C(=O)OCC)C2C(=O)C3C(C(=O)OCC)C(C(=O)OCC)C3C(=O)C12` (stereo not given), for which the growth in the test on DU-145 prostate was 110%; with K-562 leukemia, 94.2%; in the test on MALME-3M melanoma, 106%; in the test with MDA-MB-231 breast, 110%; in the test on RXF 393 renal, 112%; with SF-268 CNS, 101%. In addition, the growth in the test on SF-295 CNS was 101%; in the test on SF-539 CNS, 105%; in the test with UACC-257 melanoma, 108%; with M14 melanoma, 110%.

Source of the values: PubChem BioAssay (NCI).
